In the supplement of paper PMC10849652:
About 8,800 targets were measured; listed, in parts, are those with a hit and a random draw of the rest. About 0.5% of all pairs of compound and target were hits. A number with no mark means an inactive call.

Tests used:
Experiment in all cases: log2 fold change, soluble protein after heating vs DMSO (PISA); higher = thermal stabilisation; K562 lysate, 10 uM; active = over 0.2 and 3.5 SD of the protein, either way, in both replicates (recomputed)
[1] = compound: C1=CC=C(C=C1)[C@H](COC2=CC3=C(C=C2)NC(=O)N3)NC(=O)C4=CC=CN(C4=O)CC5=CC(=C(C=C5)F)F
Procedure, shortened: (§1)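 Log-two fold change in thermal stability relative to solvent controls is reported from duplicates. For each sample, crude K562 extract from dounce-homogenised pellets in PBS pH 7.4 with 1 mM MgCl2, at 1 mg/mL protein, was treated with 10 μM compound for 30 min. Aliquots heated for 3 min across 48°C-58°C were pooled, brought to 0.5% NP-40 at 4°C and cleared at 21,000xg for 90 min. The supernatant was quantified by TMTpro 16plex LC-MS/MS with channel sums equalised.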

[2] = compound: CC1=C(SC2=C1C(=N[C@H](C3=NN=C(N32)C)CC(=O)N)C4=CC=C(C=C4)Cl)C
Procedure, shortened: as §1

[3] = compound: CC1=C2C(=CC=C1)N=C(N(C2=O)C3=CC=CC=C3C)CN4C=NC5=C(N=CN=C54)N
Procedure, shortened: as §1

[4] = compound: Cc1sc2c(c1C)C(c1ccc(Cl)cc1)=N[C@@H](CC(=O)OC(C)(C)C)c1nnc(C)n1-2
Procedure, shortened: as §1

[5] = compound: c1ccc([C@@H]2C[C@H]2NC2CCNCC2)cc1
Procedure, shortened: as §1

Sequence of UniProt Q9Y5T5 (Q9Y5T5 whole entry, looked up): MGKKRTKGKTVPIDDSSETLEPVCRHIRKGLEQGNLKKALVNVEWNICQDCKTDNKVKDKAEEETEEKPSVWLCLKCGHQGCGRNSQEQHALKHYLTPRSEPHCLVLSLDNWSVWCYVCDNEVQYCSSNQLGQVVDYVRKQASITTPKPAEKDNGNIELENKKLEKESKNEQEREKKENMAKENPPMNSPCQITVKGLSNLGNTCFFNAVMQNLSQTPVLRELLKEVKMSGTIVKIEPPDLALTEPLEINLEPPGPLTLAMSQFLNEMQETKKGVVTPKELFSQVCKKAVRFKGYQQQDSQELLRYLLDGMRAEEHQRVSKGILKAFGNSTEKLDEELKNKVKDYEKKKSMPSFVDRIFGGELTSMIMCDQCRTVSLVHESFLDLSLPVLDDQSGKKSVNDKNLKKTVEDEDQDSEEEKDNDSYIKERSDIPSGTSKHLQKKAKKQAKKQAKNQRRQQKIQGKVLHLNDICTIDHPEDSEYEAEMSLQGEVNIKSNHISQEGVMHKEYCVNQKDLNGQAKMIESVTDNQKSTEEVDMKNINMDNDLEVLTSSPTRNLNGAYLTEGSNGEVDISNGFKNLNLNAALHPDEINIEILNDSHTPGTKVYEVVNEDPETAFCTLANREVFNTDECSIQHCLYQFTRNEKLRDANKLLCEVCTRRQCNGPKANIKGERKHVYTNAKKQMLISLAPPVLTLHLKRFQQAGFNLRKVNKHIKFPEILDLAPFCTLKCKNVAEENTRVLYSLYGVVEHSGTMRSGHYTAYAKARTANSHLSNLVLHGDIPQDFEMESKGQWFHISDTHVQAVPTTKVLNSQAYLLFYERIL
Sequence of UniProt Q9UL40 (Q9UL40 whole entry, looked up): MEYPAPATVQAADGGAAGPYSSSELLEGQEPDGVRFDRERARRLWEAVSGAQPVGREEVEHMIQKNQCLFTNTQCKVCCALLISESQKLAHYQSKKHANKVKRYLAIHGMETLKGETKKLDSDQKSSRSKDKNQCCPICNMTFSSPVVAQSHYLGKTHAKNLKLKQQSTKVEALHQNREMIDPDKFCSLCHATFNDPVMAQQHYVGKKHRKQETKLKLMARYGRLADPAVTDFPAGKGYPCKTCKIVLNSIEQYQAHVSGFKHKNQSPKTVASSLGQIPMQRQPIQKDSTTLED
Sequence of UniProt Q9UBK9 (Q9UBK9 whole entry, looked up): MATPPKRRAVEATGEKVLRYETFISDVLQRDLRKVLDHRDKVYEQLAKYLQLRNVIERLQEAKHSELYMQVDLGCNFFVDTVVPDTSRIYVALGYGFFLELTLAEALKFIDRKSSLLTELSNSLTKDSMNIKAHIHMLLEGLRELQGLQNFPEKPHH

Row | Target | log2 fold change [1] | log2 fold change [2] | log2 fold change [3] | log2 fold change [4] | log2 fold change [5]
1 | USP16 (UniProt Q9Y5T5) | 0.047 | -0.015 | 0.011 | 0.038 | -0.002
2 | UXT isoform 2 (UniProt Q9UBK9) | 0.033 | 0.026 | 0.008 | -0.053 | -0.071
3 | ZNF346 (UniProt Q9UL40) | 0.031 | -0.017 | – | -0.205 (active) | -0.086
